A number with no mark means an inactive call. Where a call stands in place of a potency, no number is given. Calls of active or inactive are those of the source. The call rests on the fitted dose curve; in most records, active means well fitted inhibition curve with a large enough effect; inconclusive means small, poorly fitted or top-dose-only effect; inactive means flat fitted curve, though single readings scatter.
Test system: Nanoluciferase (engineered Oplophorus gracilirostris luciferase)
Experiment: Primary Nanoluciferase (NLuc) qHTS assay for identification of artifact compounds. (AID 1845222)
Conditions: NLuc-conditioned medium, Nano-Glo luminescence, 5 min; series mostly up to 54.1 µM
Description: PI: Alexander Tropsha Ph.D.
UNC Eshelman School of Pharmacy
University of North Carolina, Chapel Hill, North Carolina
Hits from high-throughput screening (HTS) of chemical libraries are often false positives due to their interference with the assay detection technology. In response to this problem, we generated the largest publicly available library of chemical liabilities and developed a free webtool to predict HTS artifacts, both of which are described herein. More specifically, we generated, curated, and integrated HTS datasets for thiol reactivity, redox activity, and luciferase (firefly and nano) activity. Using these curated datasets, we developed and validated several Quantitative Structure-Interference Relationship (QSIR) models to predict nuisance behavior. […] These models were employed for virtual profiling of the National Center for Advancing Translational Science's (NCATS) in-house library, and 256 compounds for each assay were selected for the experimental validation of nuisance behavior. The BA for these external predictions ranged from 58 to 78% for compounds within the applicability domains of the models. […] The models developed in this study, along with aggregation models previously developed by our group (SCAM Detective) were implemented in "Liability Predictor," an online tool which may be used as part of chemical library design or for triaging HTS hits. Both the models and the curated datasets are publicly available at https://liability.mml.unc.edu/.
SEQUENCE No. (e.g., 1, 2, 3, etc.); […] (e.g., Cells, Incubation, Reagent, etc.); VALUE; DESCRIPTION.
1; Reagent; 2 uL; Nanoluciferase media.
2; Compounds and control; 16 nL; Kalypsis pin tool (Wako USA) equipped with a 1536-well pin head.
4; Reagent; 2 uL; Luciferase enzyme.
6; Detection; Luminescence, ViewLux microplate reader.
NOTES (numbers refer to Sequence numbers above)
1. Medium was collected from the culture flasks of NLuc-expressing S16 cells (80% confluent) prior to cell plating, filtered through a 0.22um filter, and frozen at -20C prior to use. Media was diluted (1:55) and 2 uL was dispensed into all wells of a 1536-well assay plate (solid-bottom white plate; Greiner Bio One, Monroe, NC).
2. A Wako Pin-tool (Wako Automation, Richmond, VA) was used to transfer 16 nL of compounds (consisting of 7-plates in qHTS format, final concentration range 18.3 nM to 114 uM) or control Cilnidipine (final concentration range 623 nM to 80 uM).
3. 15 min. incubation at room temperature protected from light.
4. 2 uL of NLuc substrate (1:100 in Nano-Glo luciferase buffer; Nano-Glo luminescence assay, Promega, Madison, WI) was dispensed for a final assay volume of 4 uL.
5. Plates were centrifuged (121xg, 15 seconds) and incubated for 5 minutes.
6. Samples were read for luminescence on a ViewLux CCD imager (PerkinElmer). Data were normalized to no-enzyme (0% activity) and no-inhibitor (DMSO; 100%) controls and the resulting percent inhibition data were fitted to a 4-parameter Hill equation using NCATS in-house software.

SMILES | Potency | activity, negative = inhibition
Nc1nc2c(ncn2C2OC3COP(=O)(O)OC3C2O)c(=O)[nH]1 (stereo not given) | inactive | 
O=C(Nc1ccn(Cc2ccc(O)cc2C(F)(F)F)n1)c1c(F)cccc1F | inactive | 
c1cc(NC2CCNCC2)nc(-c2cnc3ccccn23)c1 | inactive | 
NC(N)=N/N=C/c1ccccc1Cl | inactive | 
CC1(C)CC[C@]2(C(=O)O)[C@H](O)C[C@]3(C)C(=CCC4[C@@]5(C)CC[C@H](O[C@@H]6O[C@H](CO[C@@H]7OC[C@H](O)[C@H](O)[C@H]7O[C@@H]7OC[C@H](O)[C@H](O)[C@H]7O)[C@@H](O)[C@H](O)[C@H]6O)C(C)(C)C5CC[C@]43C)[C@@H]2C1 (stereo not given in full) |  | 1.1% [at 11.6 µM]
CCCN1CCC=C(c2cc(-c3ccc(C)cc3)no2)C1 | inactive | 
CC(=O)C1(C)CCC2C3C=C(C)C4=CC(=O)CCC4(C)C3CCC21C (stereo not given) | inactive | 
CC1CCCC(O)CCC/C=C/c2cc(OS(=O)(=O)O)cc(O)c2C(=O)O1 (stereo not given) | inactive | 
Cc1cccc(C#Cc2cc(F)cc(C#N)c2)n1 | inactive | 
O=C(NCC1(N2CCN(c3ccccc3)CC2)CCOCC1)c1cccnc1Sc1ccccc1 | inactive | 
CN[C@@H]1[C@H](O[C@H]2[C@H](O[C@@H]3[C@@H](O)[C@H](O)[C@@H](N=C(N)N)[C@H](O)[C@H]3N=C(N)N)O[C@@H](C)[C@]2(O)CO)O[C@@H](CO)[C@H](O)[C@H]1O | inactive | 
Cc1cc(Nc2nc(-c3ccccc3)nc3ccccc23)n[nH]1 | inactive | 
CCCCNc1ncc(C(=O)NCc2ccc(-n3ccnc3)cc2)c(NC2CCC(O)CC2)n1 (stereo not given) | inactive | 
O=C(NC1(c2ccccc2)CC1)c1c(CN2CCC(N3CCCCC3)CC2)c(-c2cccc(C(F)(F)F)c2)nc2cc(Br)ccc12 | inactive | 
CC(=O)O[C@H]1C[C@@](O)(C(C)C)[C@@H]2[C@@H](OC(=O)c3ccc(O)cc3)CC(C)=CC[C@@]12C | inactive | 
CCn1c2ccccc2c2cc(Nc3ccnc(NCCCN4CCOCC4)n3)ccc21 | inactive | 
O=C(c1ccccc1)c1c(O)cc(O)cc1O[C@@H]1O[C@H](CO)[C@@H](O)[C@H](O)[C@H]1O | inactive | 
C=C1C(=O)OC[C@@H]1C/C=C(\C)CC1CC(C)C(=O)O1 (stereo not given in full) | inactive | 
C=C1C(=O)OC2/C=C(\C)CC3C=C(CC/C=C(\C)CCC12)C(=O)O3 (stereo not given) | inactive | 
CCc1ccc(-c2nc(CSCC(=O)NCCc3ccccc3)c(C)o2)cc1 | inactive | 

SMILES | Potency | activity, negative = inhibition
C/C1=C\[C@@H](C)C[C@@H](C)[C@@H](Cc2cnco2)OC(=O)/C(C)=C/[C@@H](C)C[C@@H](C)[C@@H](Cc2cnco2)OC1=O | inactive | 
CN(C)C(=O)Nc1cc(-c2ccccc2)ccc1N(C)C | inactive | 
CCc1cc2c(cc1CC)CC(NCC(O)c1ccc(O)c3[nH]c(=O)ccc13)C2 (stereo not given) | inactive | 
COc1cc(C[C@H]2C(=O)OC[C@@H]2Cc2ccc(OC)c(OC)c2)ccc1O | inactive | 
CC(=O)O[C@@H]1C[C@@]23C[C@@]24CC[C@H](O[C@@H]2OC[C@H](O)[C@H](O)[C@H]2O)C(C)(C)[C@@H]4CC[C@H]3[C@]2(C)[C@@H](O)C34O[C@H](C[C@@H](C)[C@@H]3[C@@]12C)[C@@H](C(C)(C)O)O4 | inactive | 
CCCCOC(=O)NS(=O)(=O)c1sc(CC(C)C)cc1-c1ccc(Cn2ccnc2)cc1 | inactive | 
C=CC(C)(C)C12CC3C(=O)N4C(CC5(C(C)(C)C=C)c6ccccc6NC45)C(=O)N3C1Nc1ccccc12 (stereo not given) | inactive | 
CC(=O)OC[C@]12[C@H](OC(C)=O)C(=O)[C@@H]3[C@@H](O)[C@@]14O[C@@]3(C)COC(=O)c1cccnc1[C@@H](C)[C@H](C)C(=O)O[C@@H]([C@H](O)[C@@H]2OC(C)=O)[C@]4(C)O | inactive | 
COc1ccccc1N1CCN(CC[C@@](C)(C(=O)C2CCCCC2)c2ccccc2)CC1 | inactive | 
C/C=C/C=C/C=C/C(=O)O[C@@H]1C=C2COC(=O)[C@]2(O)[C@@]2(C)CCCC(C)(C)[C@H]12 | inactive | 
COc1ccccc1N1CCN(CC(C(=O)NC(C)(C)C)c2ccccc2)CC1 (stereo not given) | inactive | 
CCC(C)C(=O)OC12C(OC(C)=O)C(C)C3(O)C(C=C(CO)CC4(O)C(=O)C(C)=CC43)C1C2(C)C (stereo not given) | inactive | 
C[C@@H]1CC[C@@]23CC[C@]4(C)[C@@](C=CC5[C@@]6(C)CC[C@H](O)C(C)(C)C6CC[C@]54C)(OC2=O)C3[C@H]1C (stereo not given in full) | inactive | 
C=C1CCC[C@]2(C)CC/C(=C(/CO)C(=O)OC)C[C@@H]12 | inactive | 
C=C[C@@]1(C)C=C2C(=O)C(O)=C3[C@](C)(C(=O)O)CC[C@@H]4C[C@]34[C@]2(O)C(=O)C1 | inactive | 
CC(C)OC(=O)N1CCC(Oc2ncnc3c2cnn3-c2ccc(S(C)(=O)=O)cc2F)CC1 | inactive | 
Cn1cc(-c2ccc(F)c(C(F)(F)F)c2)nc1C1CCN(c2ncnc3[nH]ncc23)CC1 | inactive | 
Nc1c(S(=O)(=O)c2ccccc2)c2nc3ccccc3nc2n1-c1ccc(F)cc1 | inactive | 
C=C1/C(=C/C=C2\CCC[C@]3(C)[C@@H]([C@@H](C)OCCC(O)(CC)CC)CC[C@@H]23)C[C@@H](O)C[C@@H]1O | inactive | 
CCO[C@H]1CN(C2CCC(O)(c3ccc4c(c3)OCO4)CC2)C[C@@H]1NC(=O)CNC(=O)c1cccc(C(F)(F)F)c1 (stereo not given in full) | inactive | 

— PubChem BioAssay (NCATS)
